Measured values from PubChem BioAssay (Tox21).
Values joined by “and” are separate entries in the source; they are usually repeats but may differ in a detail not shown here. Equal entries are not always repeated. Records with an inconclusive call do not appear. Some compounds were tested as several samples or in several runs, with calls that do not always agree. Active and inactive are the calls of the source. Unless noted, calls come from the whole dose curve; as a rule, active = well fitted curve in the direction sought with a large enough effect in the repeat runs; inconclusive = weak or mixed curves; inactive = no such curve, though single readings can be large; an effect the other way counts as inactive or inconclusive.

Columns and labels:
[1] = qHTS assay to identify small molecule agonists of the peroxisome proliferator-activated receptor delta (PPARd) signaling pathway - cell viability counter screen (AID 743211); note: nearly all actives have a fitted effect of over 55% in size; note: potency is the fitted concentration of half-maximal effect
In short: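 In the same wells used for beta-lactamase reporter measurement, cytotoxicity is scored by CellTiter-Glo. HEK293H PPARd-bla cells receive compound for 17 h at 37C following a 5 h settling period.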

[2] = qHTS assay to identify small molecule antagonists of the peroxisome proliferator-activated receptor delta (PPARd) signaling pathway - cell viability counter screen (AID 743213); note: nearly all actives have a fitted effect of over 50% in size; note: potency is the fitted concentration of half-maximal effect
In short: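 PPARd-bla HEK293H cells were treated with compounds plus agonist L165041 (300 nM final) for 17 h at 37 C. Viability was then read in the same wells by CellTiter-Glo luminescence after 30 min at room temperature.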

[3] = qHTS assay to identify small molecule agonists of the farnesoid-X-receptor (FXR) signaling pathway - cell viability counter screen (AID 743218); note: nearly all actives have a fitted effect of over 45% in size; note: potency is the fitted concentration of half-maximal effect
In short: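 FXR-UAS-bla HEK 293T cells, plated 5 h at 37 C, were exposed to compounds for 16 h at 37 C. CellTiter-Glo was then added to the same wells as the bla readout; luminescence read after 30 min at room temperature.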

[4] = qHTS assay to identify small molecule antagonists of the farnesoid-X-receptor (FXR) signaling pathway - cell viability counter screen (AID 743221; active = well fitted cell-killing curve with a large enough effect in the repeat runs, not every such curve was filed as active; note: nearly all actives have a fitted effect of over 50% in size; note: potency is the fitted concentration of half-maximal effect)
In short: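 Here viability was scored by luminescence after CellTiter-Glo addition to wells already read for beta-lactamase. Prior treatment: compound plus CDCA (50 uM final), 16 h, 37 C, HEK 293T FXR-bla cells.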

[5] = qHTS assay to identify small molecule agonists of the vitamin D receptor (VDR) signaling pathway - cell viability counter screen (AID 743224); note: nearly all actives have a fitted effect of over 50% in size; note: potency is the fitted concentration of half-maximal effect
In short: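 VDR-bla cells were preincubated 4 h at 37C/5% CO2, then exposed to compounds for 16 h. After the 2 h room-temperature bla FRET read, CellTiter-Glo was added to the same wells and luminescence read after 30 min.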

[6] = qHTS assay to identify small molecule antagonists of the vitamin D receptor (VDR) signaling pathway - cell viability counter screen (AID 743225); note: nearly all actives have a fitted effect of over 50% in size; note: potency is the fitted concentration of half-maximal effect
In short: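 Compounds were pinned onto VDR-bla HEK 293T cells together with 1-alpha,25-dihydroxyvitamin D3 at 3 nM final. After 16 h at 37C and 5% CO2 plus the reporter readout, cell viability was measured by CellTiter-Glo luminescence (30 min, room temperature).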

[7] = qHTS assay to identify small molecule agonists of the NFkB signaling pathway - cell viability counter screen (AID 1159515; calls by dose curve; note: nearly all actives have a fitted effect of over 55% in size; note: potency is the fitted concentration of half-maximal effect)
In short: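 NFkB-bla ME-180 cells, 2,000/well, were plated overnight at 37 C, 5% CO2, then exposed to compounds in DMSO for 5 hr. After the bla FRET read, CellTiter-Glo was added to the same wells; luminescence was read after 30 min at room temperature.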

[8] = qHTS assay to identify small molecule agonists of the endoplasmic reticulum stress response signaling pathway - cell viability counter screen (AID 1159517; calls by dose curve; note: nearly all actives have a fitted effect of over 50% in size; note: potency is the fitted concentration of half-maximal effect)
In short: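 Cells, HeLa ESRE-bla; density, 1,500/well; dosing, 5 hr at 37 C, 5% CO2; readout, CellTiter-Glo luminescence after 30 min RT.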

[9] = qHTS assay to identify small molecule antagonists of the retinoid-related orphan receptor gamma (ROR-gamma) signaling pathway - cell viability counter screen (AID 1159520); note: nearly all actives have a fitted effect of over 50% in size; note: potency is the fitted concentration of half-maximal effect
In short: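 Cytotoxicity was read from cellular ATP (CellTiter-Glo luminescence) after 16 hr at 37 C with 1 uM doxycycline induction. The inducer was added 2 hr after compound transfer to Tet-on ROR gamma CHO cells.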

[10] = target: Nuclear receptor ROR-gamma (Homo sapiens) (UniProt P51449); test: qHTS assay to identify small molecule antagonists of the retinoid-related orphan receptor gamma (ROR-gamma) signaling pathway (AID 1159521; note: nearly all actives have a fitted effect of over 50% in size; note: potency is the fitted concentration of half-maximal effect)
In short: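 Test compounds were applied to Tet-on RORγ CHO cells 2 h ahead of doxycycline hyclate (1 uM final). Luciferase reporter activity was quantified by luminescence after 16 h at 37 C and 5% CO2.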

[11] = qHTS assay to identify small molecule agonists of the AP-1 signaling pathway - cell viability counter screen (AID 1159525; calls by dose curve; note: nearly all actives have a fitted effect of over 55% in size)
In short: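 Luminescent ATP readout (Cell Titer Glo, 30 min RT), normalised to DMSO and tetra n-octyl ammonium bromide controls. Cells were ME-180 AP-1-bla in 0.5% dialyzed FBS Opti-MEM, with a 5 h, 37 °C compound exposure.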

[12] = target: Peroxisome proliferator-activated receptor delta (Homo sapiens) (UniProt Q03181); test: qHTS assay to identify small molecule agonists of the peroxisome proliferator-activated receptor delta (PPARd) signaling pathway (AID 743212; calls by dose curve; note: % is set by controls: 0 for no effect and ±100 for the full control effect)
Chain of Peroxisome proliferator-activated receptor delta (Homo sapiens) (Q03181 whole entry, looked up): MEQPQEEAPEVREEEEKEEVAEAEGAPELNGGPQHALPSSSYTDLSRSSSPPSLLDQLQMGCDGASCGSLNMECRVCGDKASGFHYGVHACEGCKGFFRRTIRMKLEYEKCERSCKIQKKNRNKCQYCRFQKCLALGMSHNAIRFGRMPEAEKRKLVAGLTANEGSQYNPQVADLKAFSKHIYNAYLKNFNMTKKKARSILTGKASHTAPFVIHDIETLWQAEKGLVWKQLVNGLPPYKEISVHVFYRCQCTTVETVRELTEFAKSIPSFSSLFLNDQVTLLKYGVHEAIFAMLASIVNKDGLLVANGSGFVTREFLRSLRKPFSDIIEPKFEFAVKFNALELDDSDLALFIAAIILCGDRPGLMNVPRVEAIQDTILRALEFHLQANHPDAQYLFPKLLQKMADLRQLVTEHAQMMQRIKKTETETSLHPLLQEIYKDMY
In short: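 HEK293H UAS-bla reporter cells, human PPARd system; compounds delivered in DMSO after 5 h plating, then at 37 C. Beta-lactamase FRET read, 2 h RT substrate step.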

[13] = target: Peroxisome proliferator-activated receptor delta (Homo sapiens) (UniProt Q03181); test: qHTS assay to identify small molecule antagonists of the peroxisome proliferator-activated receptor delta (PPARd) signaling pathway (AID 743215; active = well fitted inhibition curve with a large enough effect in the signal ratio in the repeat runs, not every such curve was filed as active; the % refers to the signal ratio;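 note: cells stimulated with agonist L165041 at 300 nM final during compound exposure; series mostly up to about 62 µM; % is set by controls: 0 for no effect and ±100 for the full control effect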)
In short: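 PPARd UAS-bla HEK293H cells were pre-incubated 5 h at 37 C, then given test compounds in DMSO plus agonist L165041 (300 nM final). After 17 h at 37 C, beta-lactamase FRET substrate was added; fluorescence read after 2 h at room temperature.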

[14] = target: Bile acid receptor (Homo sapiens) (UniProt Q96RI1); test: qHTS assay to identify small molecule antagonists of the farnesoid-X-receptor (FXR) signaling pathway (AID 743217; active = well fitted inhibition curve with a large enough effect in the signal ratio in the repeat runs, not every such curve was filed as active; the % refers to the signal ratio; note: potency is the fitted concentration of half-maximal effect)
Chain of Bile acid receptor (Homo sapiens) (Q96RI1 whole entry, looked up): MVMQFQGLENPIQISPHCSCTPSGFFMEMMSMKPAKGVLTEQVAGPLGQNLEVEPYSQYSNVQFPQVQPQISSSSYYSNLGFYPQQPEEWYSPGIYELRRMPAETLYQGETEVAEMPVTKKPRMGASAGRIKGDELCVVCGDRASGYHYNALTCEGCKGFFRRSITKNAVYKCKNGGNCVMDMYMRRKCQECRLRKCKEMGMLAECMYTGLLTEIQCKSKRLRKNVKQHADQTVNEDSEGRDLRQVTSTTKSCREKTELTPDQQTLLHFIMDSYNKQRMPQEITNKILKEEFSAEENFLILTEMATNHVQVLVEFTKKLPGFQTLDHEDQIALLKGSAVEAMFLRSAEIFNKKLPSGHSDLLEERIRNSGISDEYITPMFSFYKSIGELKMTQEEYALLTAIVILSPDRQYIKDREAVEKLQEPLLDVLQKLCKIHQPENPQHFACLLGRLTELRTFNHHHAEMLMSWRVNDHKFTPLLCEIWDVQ
In short: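 FXR-UAS-bla HEK 293T cells pre-incubated 5 h at 37 °C, then exposed to compounds with chenodeoxycholic acid (50 uM final) for 16 h at 37 °C. Beta-lactamase reporter read by LiveBLAzer B/G FRET substrate fluorescence after 2 h at room temperature.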

[15] = target: Bile acid receptor (Homo sapiens) (UniProt Q96RI1); test: qHTS assay to identify small molecule agonists of the farnesoid-X-receptor (FXR) signaling pathway (AID 743220; active = well fitted activation curve with a large enough effect in the signal ratio in the repeat runs, not every such curve was filed as active; the % refers to the signal ratio; note: potency is the fitted concentration of half-maximal effect)
In short: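 Beta-lactamase reporter under UAS control in GeneBLAzer FXR HEK 293T cells (5000/well) measured with LiveBLAzer FRET substrate after 2 h at room temperature. Compound exposure lasted 16 h at 37C.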

[16] = target: Vitamin D3 receptor (Homo sapiens) (UniProt P11473); test: qHTS assay to identify small molecule antagonists of the vitamin D receptor (VDR) signaling pathway (AID 743223; active = well fitted inhibition curve with a large enough effect in the signal ratio in the repeat runs, not every such curve was filed as active; the % refers to the signal ratio; note: % is set by controls: 0 for no effect and ±100 for the full control effect)
Chain of Vitamin D3 receptor (Homo sapiens) (P11473 whole entry, looked up): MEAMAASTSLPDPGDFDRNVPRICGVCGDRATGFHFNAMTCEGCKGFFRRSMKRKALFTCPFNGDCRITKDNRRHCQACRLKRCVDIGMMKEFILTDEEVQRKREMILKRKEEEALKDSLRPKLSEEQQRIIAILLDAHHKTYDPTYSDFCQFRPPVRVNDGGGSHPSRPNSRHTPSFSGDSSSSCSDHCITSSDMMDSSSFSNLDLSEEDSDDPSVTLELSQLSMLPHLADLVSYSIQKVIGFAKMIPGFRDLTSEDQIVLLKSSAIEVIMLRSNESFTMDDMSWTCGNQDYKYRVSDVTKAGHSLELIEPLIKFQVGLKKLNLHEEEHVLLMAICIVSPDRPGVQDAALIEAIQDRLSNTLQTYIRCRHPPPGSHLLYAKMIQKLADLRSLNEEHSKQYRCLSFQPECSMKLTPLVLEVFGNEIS
In short: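 Inhibition of agonist-driven VDR signalling is scored in VDR-bla cells: 3 nM final 1alpha,25-dihydroxyvitamin D3 plus compound, 16 h at 37C, then beta-lactamase detection by FRET substrate fluorescence after 2 h.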

[17] = qHTS assay to identify small molecule agonists of the AP-1 signaling pathway (AID 1159526; calls by dose curve; note: % is set by controls: 0 for no effect and ±100 for the full control effect)
[18] = target: Retinoic acid receptor RXR-alpha (Homo sapiens) (UniProt P19793); test: qHTS assay to identify small molecule agonists of the RXR signaling pathway (AID 1159527; calls by dose curve; note: nearly all actives have a fitted effect of over 35% in size; note: potency is the fitted concentration of half-maximal effect)
Chain of Retinoic acid receptor RXR-alpha (Homo sapiens) (P19793 whole entry, looked up): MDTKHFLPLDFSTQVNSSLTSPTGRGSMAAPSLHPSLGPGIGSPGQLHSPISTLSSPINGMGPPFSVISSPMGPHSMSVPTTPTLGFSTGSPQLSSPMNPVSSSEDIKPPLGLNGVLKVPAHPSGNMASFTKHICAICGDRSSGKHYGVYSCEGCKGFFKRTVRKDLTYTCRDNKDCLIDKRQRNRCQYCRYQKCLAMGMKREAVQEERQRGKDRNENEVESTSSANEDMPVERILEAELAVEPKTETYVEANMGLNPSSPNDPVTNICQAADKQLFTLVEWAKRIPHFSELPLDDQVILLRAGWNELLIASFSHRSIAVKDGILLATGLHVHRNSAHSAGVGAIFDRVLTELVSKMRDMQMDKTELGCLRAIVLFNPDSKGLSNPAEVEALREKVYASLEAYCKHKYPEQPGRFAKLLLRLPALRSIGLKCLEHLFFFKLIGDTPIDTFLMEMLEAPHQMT
In short: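 Using 9-cis retinoic acid as the reference agonist, chemicals were tested in HEK 293T cells […] for 16 hr; substrate loading lasted 2 hr at room temperature.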

[19] = target: Vitamin D3 receptor (Homo sapiens) (UniProt P11473); test: qHTS assay to identify small molecule agonists of the vitamin D receptor (VDR) signaling pathway (AID 743222; calls by dose curve; note: % is set by controls: 0 for no effect and ±100 for the full control effect)
In short: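 VDR-bla cells were plated 4 h at 37C/5% CO2, then exposed to compounds in DMSO for 16 h. After LiveBLAzer B/G FRET substrate addition and 2 h at room temperature, beta-lactamase reporter fluorescence was read.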

COc1cccc2c1C(=O)c1c(O)c3c(c(O)c1C2=O)C[C@@](O)(C(C)=O)C[C@@H]3O[C@H]1C[C@H](N)[C@H](O)[C@H](C)O1
30.8 µM (active) and inactive: Potency [10]
inactive: Potency [6] | Potency [7] | Potency [11]
55.3 µM (active) and inactive: Potency [4]
active: Potency [1] 24.7 µM and 33.5 µM | Potency [2] 43.9 µM | Potency [3] 55.3 µM and 2.4 nM | Potency [5] 34.9 µM | Potency [8] 0.952 µM | Potency [9] 13.8 µM and 15 µM

C=Cc1ccccc1C=C
inactive: Potency [1] | Potency [12] | Potency [2] | Potency [13] | Potency [14] | Potency [3] | Potency [15] | Potency [4] | Potency [16] | Potency [5] | Potency [6] | Potency [7] | Potency [8] | Potency [9] | Potency [10] | Potency [11] | Potency [17]

CCCCCCCCCCCCCCCC[N+](C)(C)CC
active: Potency [1] 21.9 µM and 29.8 µM | Potency [2] 17.4 µM and 21.1 µM | Potency [3] 31 µM and 29.8 µM | Potency [4] 43.8 µM and 29.8 µM | Potency [5] 21.9 µM | Potency [7] 21.3 µM | Potency [8] 24.6 µM | Potency [9] 61.3 µM and 23.7 µM | Potency [10] 17.3 µM and 2.98 µM
inactive: Potency [15]

Cc1c(C)c2c(c(C)c1O)CC[C@@](C)(CCC[C@H](C)CCC[C@H](C)CCCC(C)C)O2
inactive: Potency [1] | Potency [2] | Potency [13] | Potency [3] | Potency [4] | Potency [5] | Potency [7] | Potency [8] | Potency [9] | Potency [11] | Potency [17] | Potency [18]

Cc1cc(C(C)(C)C)c(O)c(C)c1Cn1c(=O)n(Cc2c(C)cc(C(C)(C)C)c(O)c2C)c(=O)n(Cc2c(C)cc(C(C)(C)C)c(O)c2C)c1=O
inactive: Potency [12] | Potency [2] | Potency [13] | Potency [15] | Potency [4] | Potency [16] | Potency [5] | Potency [7] | Potency [8] | Potency [9] | Potency [10] | Potency [11] | Potency [17] | Potency [18]
active: Potency [14] 19.5 µM | Potency [6] 12.3 µM

CNc1ccc([N+](=O)[O-])cc1
inactive: Potency [2] | Potency [4] | Potency [5] | Potency [6] | Potency [7] | Potency [8] | Potency [9] | Potency [11] | Potency [17] | Potency [18]
active: Potency [3] 27.6 µM

CCCCCCC1CCCC(=O)O1 (centres undefined)
inactive: Potency [1] | Potency [2] | Potency [13] | Potency [3] | Potency [4] | Potency [16] | Potency [5] | Potency [6] | Potency [7] | Potency [8] | Potency [9] | Potency [11] | Potency [17]

O=C(O)c1ccc2cc(C(=O)O)ccc2c1
inactive: Potency [1] | Potency [3] | Potency [4] | Potency [19] | Potency [5] | Potency [6] | Potency [7] | Potency [9] | Potency [11] | Potency [17] | Potency [18]

c1ccc(C(O[C@@H]2CCCN(CCc3ccc4c(c3)OCO4)C2)c2ccccc2)cc1
inactive: Potency [12] | Potency [2] | Potency [4] | Potency [7] | Potency [8]

CCCCN(CCCC)CC(O)c1cc(Cl)cc2c1-c1ccc(Cl)cc1/C2=C/c1ccc(Cl)cc1 (centres undefined)
inactive: Potency [7] | Potency [8] | Potency [11]
active: Potency [2] 29.8 µM | Potency [3] 29.8 µM

O=C1CCc2ccc(OCCCCN3CCN(c4cccc(Cl)c4Cl)CC3)cc2N1
active: Potency [1] 11.9 µM | Potency [2] 13.3 µM | Potency [3] 13.3 µM | Potency [4] 16.8 µM | Potency [5] 11.9 µM | Potency [6] 10.7 µM | Potency [7] 26.8 µM
inactive: Potency [15] | Potency [9] | Potency [11]

COC(=O)c1ccccc1OC
inactive: Potency [1] | Potency [2] | Potency [13] | Potency [14] | Potency [3] | Potency [15] | Potency [4] | Potency [5] | Potency [6] | Potency [7] | Potency [9] | Potency [11] | Potency [17] | Potency [18]

FC(F)(F)c1cccc(Cl)c1
inactive: Potency [1] | Potency [2] | Potency [13] | Potency [14] | Potency [3] | Potency [15] | Potency [4] | Potency [5] | Potency [6] | Potency [7] | Potency [9] | Potency [11] | Potency [17] | Potency [18]

O=C(O)O
active: Potency [2] 2.37 µM | Potency [10] 2.96 µM
inactive: viability change, negative = cytotoxic [3] 5.67% [at 5.95 µM] | activity change, negative = cytotoxicity [4] -10.5% [at 5.95 µM] | activity change, negative = inhibition [16] 0.752% [at 6.95 µM] | viability change, negative = cytotoxic [6] -0.215% [at 6.95 µM] | activity, negative = cytotoxic [7] -3.19% [at 6.95 µM] | activity, negative = cytotoxicity [9] 0.616% [at 8.39 µM] | viability change, negative = cytotoxic [11] -29.9% [at 6.97 µM]

C=CC(=O)Nc1cc2c(Nc3ccc(F)c(Cl)c3)ncnc2cc1OCCCN1CCOCC1
active: Potency [7] 15.1 µM | Potency [8] 16.9 µM
inactive: Potency [12] | Potency [2] | Potency [13] | Potency [15] | Potency [4] | Potency [5] | Potency [10]

O=S(=O)(O)c1ccc(Nc2nc(Nc3ccc(/C=C/c4ccc(Nc5nc(Nc6ccc(S(=O)(=O)O)cc6)nc(N(CCO)CCO)n5)cc4S(=O)(=O)O)c(S(=O)(=O)O)c3)nc(N(CCO)CCO)n2)cc1
active: Potency [15] 33.1 µM | Potency [18] 26.3 µM
inactive: Potency [1] | Potency [2] | Potency [4] | Potency [5] | Potency [7] | Potency [9] | Potency [10] | Potency [11]

NC(=S)NC(N)=S
inactive: Potency [1] | Potency [2] | Potency [3] | Potency [4] | Potency [19] | Potency [5] | Potency [7] | Potency [8] | Potency [11]

O=C(O)CCN(C1(C(=O)NO)CCCC1)S(=O)(=O)c1ccc(Oc2ccc(F)cc2)cc1
inactive: Potency [1] | Potency [2] | Potency [3] | Potency [4] | Potency [5] | Potency [6] | Potency [7] | Potency [9] | Potency [11] | Potency [17]

O=S(=O)(O)c1ccc(N=Nc2c(O)ccc3ccccc23)cc1
active: Potency [3] 38.9 µM | Potency [4] 38.9 µM
inactive: Potency [1] | Potency [13] | Potency [16] | Potency [5] | Potency [7] | Potency [8] | Potency [17]

COc1c(C)c2c(c(O)c1C/C=C(\C)CCC(=O)OCCN1CCOCC1)C(=O)OC2
active: Potency [14] 1.5 µM
inactive: Potency [12] | Potency [15] | Potency [19] | Potency [5] | Potency [7] | Potency [8] | Potency [11] | Potency [17]
